This is a sample that favours compounds with a hit; in the whole collection about 4.8% have one here.
ATXN2 expr inh: reduces ATXN2 reporter expression in HEK-293 cells. HEK-293 ATXN2-luciferase reporter, luminescence, 24 h. Potency, µM (titrated, usually from 57 µM), actives largely listed as inhibitors. actives 0.72% (n = 360,000). AID 1745845; note: nearly all actives have a fitted effect of over 55% in size
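qHTS (up to 57 uM final) was run with 24 h compound exposure of reporter cells at 37 °C. Each well was multiplexed: SteadyGlo luminescence measured ATXN2-luciferase expression after a fluorogenic Gly-Phe-AFC viability readout (25 uM final).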
IL-1B inflam inh: inflammasome signaling inhibition, IL-1 beta readout; activity change, % at 57.5 µM; actives 4.7% (n = 360,000); THP-1 LPS/ATP IL-1B secretion, AlphaLISA, 16 h; hits give low values; in the data active = activity change below about -50%; inconclusive = mostly about -30% to -49%
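THP-1 cells pretreated 1 hr with compounds (up to 57.5 uM final), then stimulated with LPS (250 ng/mL final) plus ATP (1.25 mM final); secreted IL-1B measured by AlphaLISA after 16 hr, decreased signal indicating inhibition.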
USP2a block: USP2a (human) protease inhibition. O75604. USP2 core, Ub-CHOP2 coupled fluorogenic reporter, 485/531. Potency, µM (doses to about 38.3 µM), actives largely listed as inhibitors. actives 0.01% (n = 330,000). AID 463254
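Cell-free coupled assay: 10nM USP2 core preincubated 30min RT with compound in Tris-HCl pH 8.0/CaCl2/CHAPS buffer, then 25nM Ub-CHOP2 and 25nM reporter substrate; fluorescence (Ex 485/Em 531) read after 60min RT, normalized to NEM inhibition, concentration-response curves fitted.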
USP1-UAF1 inh: USP1/UAF1 (human) deubiquitinase inhibition. recombinant USP1/UAF1, Ub-Rhodamine cleavage fluorescence. actives 0.23% (n = 390,000). O94782. Potency, µM (top dose mostly 57.1 µM), actives largely listed as inhibitors; note: nearly all actives have a fitted effect of over 60% in size
Target sequence (O94782 whole entry, looked up): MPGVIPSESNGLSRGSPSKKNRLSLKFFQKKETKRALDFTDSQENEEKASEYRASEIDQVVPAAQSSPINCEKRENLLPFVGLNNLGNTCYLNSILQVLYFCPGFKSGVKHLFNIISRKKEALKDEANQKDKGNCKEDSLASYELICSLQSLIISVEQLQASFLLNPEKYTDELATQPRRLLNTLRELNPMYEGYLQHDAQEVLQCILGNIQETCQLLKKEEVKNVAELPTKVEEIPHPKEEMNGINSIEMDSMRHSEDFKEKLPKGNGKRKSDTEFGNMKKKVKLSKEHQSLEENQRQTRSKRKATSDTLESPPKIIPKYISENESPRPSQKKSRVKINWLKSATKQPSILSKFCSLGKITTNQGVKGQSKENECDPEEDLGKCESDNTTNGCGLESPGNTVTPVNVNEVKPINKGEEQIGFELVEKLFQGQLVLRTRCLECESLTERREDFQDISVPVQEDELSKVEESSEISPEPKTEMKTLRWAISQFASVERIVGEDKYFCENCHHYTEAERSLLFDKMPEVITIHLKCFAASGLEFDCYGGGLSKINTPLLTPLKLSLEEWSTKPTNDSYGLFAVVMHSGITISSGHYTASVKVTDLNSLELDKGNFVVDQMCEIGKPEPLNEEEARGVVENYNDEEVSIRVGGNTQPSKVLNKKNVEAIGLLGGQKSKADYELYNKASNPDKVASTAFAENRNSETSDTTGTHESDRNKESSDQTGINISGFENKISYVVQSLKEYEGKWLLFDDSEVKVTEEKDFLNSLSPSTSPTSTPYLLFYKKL
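In this screen, compounds sit with the deubiquitinase complex (1nM) for 15 min at room temperature before Ub-Rho is added at 150nM final. Fluorescence rise is then followed for 6 reads every 60 seconds.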
S2 tox: cell viability loss in ATXN counter-screen; S2 cells (HEK-293 line with an ATXN2-luciferase reporter) viability, CellTiter-Fluor protease fluorescence, 24 h; Potency, µM (top dose mostly 56.7 µM), hits mostly cytotoxic; actives 0.49% (n = 400,000); note: nearly all actives have a fitted effect of over 40% in size
Of the large screens only hits and unclear results are named; the others gave an inactive call; ! = not active in a repeat. Unless noted, calls come from the whole dose curve; as a rule, active = well fitted curve in the direction sought with a large enough effect; inconclusive = small, poorly fitted or top-dose-only effect, or another doubt; inactive = no such curve, though single readings can be large; an effect the other way counts as inactive or inconclusive.

COCC(=O)Nc1cc(C(=O)N[C@H]2CCCCNC2=O)c2c(c1)nc(-c1ccncc1)n2C	none (no result: ATXN2 expr inh, IL-1B inflam inh, USP2a block, USP1-UAF1 inh)
COc1cc(F)ccc1CN1CCC(C(=O)Nc2ccc(Oc3ccccc3)nc2)CC1	IL-1B inflam inh -81.4, USP1-UAF1 inh inconclusive
CCOC(=O)c1c(-c2cccs2)csc1NC(=O)CNCCN1CCOCC1	none (no result: ATXN2 expr inh, IL-1B inflam inh, USP1-UAF1 inh, S2 tox)
COc1ccc(/C=C/C(=O)c2ccc3c4c(cccc24)CC3)cc1OC	ATXN2 expr inh 16µM
COc1ccc(OCC(=O)N2CCN(S(=O)(=O)c3ccc4c(c3)OCCO4)CC2)cc1	IL-1B inflam inh inconclusive (no result: ATXN2 expr inh, USP2a block)
O=C(NCC(c1cccs1)S(=O)(=O)c1cccs1)c1ccc(Cl)cc1 (stereo not given)	S2 tox inconclusive (no result: IL-1B inflam inh, USP2a block)
OC(COC(c1ccc(F)cc1)c1ccc(F)cc1)CN1CCCC(C(F)(F)F)C1 (stereo not given)	none
CCCCCNc1nc(-c2ccccc2)cs1	none (no result: ATXN2 expr inh, IL-1B inflam inh, USP1-UAF1 inh, S2 tox)
Cc1ccc(S(=O)(=O)N2CCN(CC(=O)NC3CCCc4ccccc43)CC2)cc1C (stereo not given)	IL-1B inflam inh -54.0!
Cc1ccccc1-c1cnc(C(O)c2ccc(Cl)c(F)c2)[nH]1 (stereo not given)	IL-1B inflam inh -62 (no result: USP2a block, USP1-UAF1 inh)
C[N+]1(C)[C@@H]2C[C@@H](OC(=O)C(O)(c3cccs3)c3cccs3)C[C@H]1[C@@H]1O[C@@H]12	none (no result: IL-1B inflam inh, USP2a block, USP1-UAF1 inh, S2 tox)
O=C1CCCCc2sc(Br)c([N+](=O)[O-])c2N1	IL-1B inflam inh -105
CCN(CC)c1ccc(/C=C(\C#N)C(=O)c2ccc(Br)cc2)cc1	IL-1B inflam inh inconclusive, USP2a block inconclusive, USP1-UAF1 inh 25µM
O=C(Nc1ccc(F)cc1)c1nc(S(=O)(=O)Cc2ccccc2)ncc1Cl	ATXN2 expr inh inconclusive, IL-1B inflam inh -95, USP1-UAF1 inh inconclusive (no result: S2 tox)
CCOc1ccccc1Nc1sc(C(=O)c2ccc(Cl)cc2)c(N)c1C#N	ATXN2 expr inh inconclusive, S2 tox inconclusive (no result: IL-1B inflam inh, USP2a block)
Cc1ccc(S(=O)(=O)Nc2ccc3c(c2)CC(=O)N([C@H](C)CO)C[C@@H](C)[C@H](CN(C)Cc2ccc(-c4ccccc4)cc2)O3)cc1	ATXN2 expr inh inconclusive, S2 tox 22.4µM
CCCCCCCCN1C(=O)[C@H](CC(=O)NCCC(C)C)C[C@@]2(C(=O)OC)CCCCC=C12	ATXN2 expr inh inconclusive, IL-1B inflam inh -60, S2 tox inconclusive (no result: USP2a block, USP1-UAF1 inh)
OC(CNC1CCCC1)COc1ccc(-c2ccccc2)cc1 (stereo not given)	IL-1B inflam inh -63 (no result: S2 tox)
Cc1cccc(Oc2sc(C(=O)c3ccccc3)c(N)c2C#N)c1C	IL-1B inflam inh -62
O=C1S/C(=C\C=C\c2ccco2)C(=O)N1c1ccc(O)cc1	IL-1B inflam inh -97.2, USP2a block inconclusive
OC1(c2ccc3c(c2)CN(Cc2nccs2)CCO3)CCN(c2ccccc2F)CC1	none (no result: ATXN2 expr inh, IL-1B inflam inh, USP2a block, USP1-UAF1 inh)
CCCN(CCC)CCNC(=O)c1cc(Sc2ccc(Cl)cc2)nc2ccccc12	none (no result: ATXN2 expr inh, IL-1B inflam inh, USP2a block, S2 tox)
COc1ccc(C(=O)C2CCCN(Cc3ccc4nonc4c3)C2)cc1F (stereo not given)	none
CCOC(=O)Cn1c(=O)oc2cc(S(=O)(=O)N(C)c3ccc(OC)cc3)ccc21	IL-1B inflam inh -57
CN1CCN(c2ccc(C(F)(F)F)cc2NC(=O)Nc2ccccc2)CC1	IL-1B inflam inh -84, S2 tox inconclusive (no result: ATXN2 expr inh)
COc1ccc(CCC(C)NCc2ccccc2OC)cc1 (stereo not given)	IL-1B inflam inh -82
CCC(Sc1nc2ccsc2c(=O)n1Cc1ccc(C(=O)O)cc1)C(=O)Nc1ccc(C)c(Cl)c1 (stereo not given)	S2 tox inconclusive (no result: ATXN2 expr inh)
COc1cccc(Cn2nc(SC)c(S(=O)(=O)c3ccccc3)c2N(C(C)=O)C(C)=O)c1	USP1-UAF1 inh inconclusive, S2 tox inconclusive (no result: IL-1B inflam inh, USP2a block)
O=C(Nc1nnc(C2CC2)o1)c1ccc(S(=O)(=O)N2CCCCC2)cc1	IL-1B inflam inh -69.1
COc1ccc(-c2csc3ncnc(Cl)c23)cc1	S2 tox inconclusive
CC(C)NCC(O)COc1ccc(Br)cc1 (stereo not given)	USP1-UAF1 inh inconclusive
Cc1ccc(-c2nc(Nc3cccc(O)c3)c3ccccc3n2)cc1	IL-1B inflam inh inconclusive
Cc1cccc(NC(=O)CSc2nc3c(sc4ccccc43)c(=O)n2CCCC(=O)NC2CCCC2)c1	none (no result: ATXN2 expr inh, IL-1B inflam inh, USP2a block, S2 tox)
COc1cc(N2C(=O)C=CC2=O)c(OC)cc1Cl	ATXN2 expr inh inconclusive, IL-1B inflam inh inconclusive, S2 tox 20µM
CC(C)(C)c1nc(N2CCN(C(=O)c3ccco3)CC2)c2nnn(Cc3ccccc3)c2n1	IL-1B inflam inh -52
CCCCn1nnnc1C(c1cccc2ccccc12)N1CCN(C/C=C/c2ccccc2)CC1 (stereo not given)	ATXN2 expr inh inconclusive, IL-1B inflam inh -59, S2 tox inconclusive (no result: USP2a block, USP1-UAF1 inh)
O=C(Nc1cccc(-n2cccn2)c1)C1CCCN(Cc2ccccc2F)C1 (stereo not given)	none
CCOC(=O)c1c(-c2ccccc2)csc1NC(=O)CCN1C(=O)c2ccccc2C1=O	none
COc1cc(CN2C(=O)C(C)ON=C2c2cccs2)cc(OC)c1 (stereo not given)	none (no result: USP2a block, USP1-UAF1 inh)
Cc1ccc(S(=O)(=O)N2CCN(CC(=O)NC3CCCc4ccccc43)CC2)c(C)c1 (stereo not given)	IL-1B inflam inh inconclusive
COc1ccc(-n2ncc3c(SCC(=O)OC(C)C)ncnc32)cc1	none (no result: ATXN2 expr inh, USP2a block)
C/C(=N\Nc1ccc(Cl)c(Cl)c1)c1ccc(-n2ccnc2)cc1	ATXN2 expr inh inconclusive, IL-1B inflam inh -65.1, S2 tox inconclusive
COC(=O)[C@H](Cc1ccccc1)NC(=O)Cn1cnc2c(NCc3ccccc3)ncnc21	IL-1B inflam inh inconclusive
CCN(CC)C(=O)C1CCCN(c2ncnc3c2nc2n3CCCCC2)C1 (stereo not given)	none (no result: IL-1B inflam inh, USP2a block)
COc1ccc(C(=O)NCc2nnc(SCC(=O)Nc3ccccc3)n2-c2ccccc2)cc1	none (no result: IL-1B inflam inh, USP2a block)
CCOc1cc(/C=N/O)cc(Br)c1OCc1ccc(Cl)cc1	ATXN2 expr inh inconclusive, IL-1B inflam inh -77.8
COc1cc(=O)n2c(c1C(=O)NC(C)c1ccco1)CCN(C(=O)c1cccc(C)c1C)CC2 (stereo not given)	none (no result: ATXN2 expr inh, IL-1B inflam inh, USP2a block, USP1-UAF1 inh)
O=C(O)CSc1ncnc2scc(-c3ccccc3)c12	none
CCOc1cccc2sc(NC(=O)CS(=O)(=O)c3ccc(C)cc3)nc12	none (no result: ATXN2 expr inh, IL-1B inflam inh, USP2a block, S2 tox)
COc1cc2sc3ccc(C#CC4(O)CCCCC4)cc3c(=O)c2cc1OC	none (no result: USP2a block)
CC[C@@]1(c2ccccc2C)C(=O)N(C(=O)OC)N1C(=O)OC	IL-1B inflam inh -58.1
CSc1ccc(CN(C)C(=O)c2ccc(S(=O)(=O)Nc3ccccc3)cc2)cc1	IL-1B inflam inh -50.0
CCCN(CCC)CCNC(=O)C1CCN(Cc2nc(-c3ccc(Cl)cc3)oc2C)CC1	ATXN2 expr inh inconclusive, IL-1B inflam inh inconclusive, S2 tox 15.8µM
COc1ccc(NC(=O)N(CCC(C)C)C(C)c2cccs2)c(OC)c1 (stereo not given)	none (no result: ATXN2 expr inh, IL-1B inflam inh, USP2a block, S2 tox)
CCC(=O)N1CCN(c2ccc(NC(=O)c3ccc([N+](=O)[O-])o3)cc2)CC1	IL-1B inflam inh -103
CN1CCN(Cc2nc3ccccc3c(=O)n2Cc2nc(-c3cccc([N+](=O)[O-])c3)cs2)CC1	IL-1B inflam inh -78.3
